Assay results: PubChem BioAssay AID504832 (National Center for Advancing Translational Sciences (NCATS), 2011)
Among all 310,000 compounds or so, about 18,000 (5.8%) were called active. Where a call stands in place of a potency, no number is given. Inconclusive results (about 22%) are left out. Many of the other results were omitted from the sample, so actives are more common in it than they were. Values without a mark were called inactive. Calls follow the shape of the dose curve; as a rule, active = well fitted inhibition curve with a large enough effect; inconclusive = small, poorly fitted or top-dose-only effect, or another doubt; inactive = no such curve, though single readings can be large or run the other way.

Assay: Primary qHTS for delayed death inhibitors of the malarial parasite plastid, 48 hour incubation
Details: P. falciparum luciferase growth in erythrocytes; series mostly up to 28.7 µM
Excerpt: The goal of this screen is to discover new antimalarial compounds that act by inhibiting the development of the apicoplast in the malarial parasite Plasmodium falciparum. The biochemical processes that make this organelle essential for erythrocytic stage parasites are not well understood. However, antibiotics such as azithromycin and tetracycline, which target the apicoplast translational machinery, have a potent antimalarial effect.
We have developed a cell-based assay that measures parasite growth based on the expression of an integrated copy of a firefly luciferase reporter. To detect small molecules that cause this "delayed death" phenotype, erythrocytes infected with the luciferase-expressing parasites were incubated with compounds for either one or two generations, corresponding to 48 and 96 hours, respectively. Compounds that inhibit parasite growth in the second generation, but not the first, should be enriched in antimalarials that target the apicoplast. Growth inhibition is detected by a decrease in luciferase activity.
Assay Provider: David Fidock and Eric Ekland, Columbia University
Keywords: NIH Roadmap, MLPCN, MLI, MLSMR, qHTS, NCGC, qHTS, malaria, luciferase, viability
Four microliters of culture medium (RPMI 1640 with 0.5% w/v Albumax (GIBCO), 24 mM sodium bicarbonate and 10 ug/mL gentamycin) were dispensed by a Multi-drop Combi into white solid 1536-well plates (Grenier) and 23 nL compound was added by a pin tool. Four microliters of infected erythrocytes (2% hematocrit, 0.1% parasitemia final concentration) in culture medium were dispensed and the plates incubated for 48 hours at 37 C in 5% CO2. Two microliters of luciferase detection reagent was added and luminescence was detected by a ViewLux (PerkinElmer) reader.
Potency is read from the fitted curve at half-maximal effect.

| SMILES | Potency | activity change, negative = inhibition |
| --- | --- | --- |
| CCOC(=O)c1ccc(NC(=O)c2cccnc2)cc1 | inactive |  |
| Oc1ccc(N=Cc2c(O)ccc3ccccc23)cc1 | 9.28 µM (active) |  |
| O=C(CSc1nnc(-c2cccs2)n1Cc1ccccc1)N1CCc2ccccc2C1 | 6.57 µM (active) |  |
| O=C(NCCCN1CCCCC1)C1CC(=O)N(CCc2ccccc2)C1 (stereo unspecified) | inactive |  |
| CCCn1c(N)c(C(=O)CSc2nnc3n2CCCCC3)c(=O)[nH]c1=O | inactive |  |
| C#CCOCCOCCOCCNc1nc(N2CCN(C(=O)[C@H](CCC(=O)O)n3cc(C(N)CO)nn3)CC2)nc(N2CCN(C(=O)[C@H](CCCCN)n3cc(C(N)CC(C)C)nn3)CC2)n1 (stereo partly specified) | inactive |  |
| Cc1ccccc1CSCCNC(=O)c1ccc(N(C)S(=O)(=O)c2ccccc2)cc1 | inactive |  |
| COc1ccc(CNC(=O)C(c2ccc(O)cc2)N(Cc2ccco2)C(=O)c2snc(C(N)=O)c2N)cc1 (stereo unspecified) | 13.1 µM (active) |  |
| CCN1CCN(c2nc(Nc3cc(OC)ccc3OC)nc(Nc3cc(OC)ccc3OC)n2)CC1 | 9.28 µM (active) |  |
| O=C(NCc1cccc(Cl)c1)C1CCC(=O)N(C2CC2)C1 (stereo unspecified) | inactive |  |
| CC(Sc1nnc(-c2cccs2)n1C1CC1)C(=O)NCC1CCCO1 (stereo unspecified) | inactive |  |
| CCC1CCCCN1CCCNC(=O)Cn1nc(-c2ccccc2)ccc1=O (stereo unspecified) | inactive |  |
| COc1ccc(S(=O)(=O)Nc2ccccc2C(=O)N2CCCC2)cc1C | inactive |  |
| O=C(Nc1nnc(C2CC2)s1)c1cc(Cl)sc1Cl | inactive |  |
| CCCCOCCCNC(=O)c1ccccc1OCC | 10.4 µM (active) |  |
| Cc1ccccc1N1CC(C(=O)Nc2ccc3c(c2)OCO3)CC1=O (stereo unspecified) | inactive |  |
| NC(=O)c1ccccc1NC(=O)c1ccccc1F | inactive |  |
| COc1ccc(S(=O)(=O)N2CCN(C(=O)N(C)C)C2C)cc1 (stereo unspecified) | inactive |  |
| CCc1nc(Nc2ccc(NC(C)=O)cc2)c2oc3ccccc3c2n1 | inactive |  |
| COc1cc(NC(=O)N2CCOCC2)cc(OC)c1 | inactive |  |
| CC1CCC(NC(=O)CNC(=O)c2ccc3ccccc3c2)CC1 (stereo unspecified) | inactive |  |
| O=C(NCCNc1ccccc1[N+](=O)[O-])c1ccccc1F | inactive |  |

| SMILES | Potency | activity change, negative = inhibition |
| --- | --- | --- |
| CN(C)P(=S)(Nc1ccccc1)C(Cl)(Cl)Cl (stereo unspecified) | 11.7 µM (active) |  |
| CCc1ccc(-c2cc3c(=O)n(CC(=O)NCCCN4CCN(Cc5ccccc5)CC4)nc(C)n3n2)cc1 | inactive |  |
| CC1C(=O)N(Cc2ccccc2)c2ccccc2N1C(=O)c1ccccc1 (stereo unspecified) | inactive |  |
| CN(Cc1cccs1)C(=O)CN1C(=O)c2ccccc2S1(=O)=O | inactive |  |
| CCOC(=O)Cn1c(O)c(N=NC(=O)CNC(=O)Cc2ccccc2)c2ccccc21 | inactive |  |
| C#CCOCCOCCOCCNc1nc(N2CCN(C(=O)CCCCCCCCCCNC(=O)[C@H]([C@@H](C)CC)n3cc(CCCCN=C(N)N)nn3)CC2)nc(N2CCN(C(=O)CCCCCCCCCCNC(=O)[C@H](CO)n3cc(CCCSC)nn3)CC2)n1 | 0.329 µM (active) |  |
| COc1ccc([C@H]2CC(=O)C=C(/C=C/c3ccccc3)C2)cc1 | inactive |  |
| CCOC(=O)C1(Cc2ccc(O)cc2)NC(c2ccccc2F)C2C(=O)N(C)C(=O)C21 (stereo unspecified) | inactive |  |
| Cc1ccc(Cl)c(OCC(=O)N2CCc3ccccc3C2)c1 | inactive |  |
| CC(=O)NC(=O)c1ccccc1O | inactive |  |
| CN(c1ccccc1)S(=O)(=O)c1ccc2[nH]c(=O)[nH]c2c1 | inactive |  |
| COc1ccc(-c2nnc(SCc3cccnc3)o2)cc1 | inactive |  |
| COc1ccc(C2(C)NC(=O)N(CC(=O)c3ccc4c(c3)OCO4)C2=O)cc1 (stereo unspecified) | inactive |  |
| CCCn1c(=N)n(CC(=O)c2ccc(Cl)c(Cl)c2)c2ccccc21 | 7.38 µM (active) |  |
| Cc1ccccc1NC(=O)CCNS(=O)(=O)c1ccc2[nH]c(=O)oc2c1 | inactive |  |
| Cc1onc(C(=O)NN)c1C(=O)N1CCN(C(c2ccccc2)c2ccccc2)CC1 | 5.86 µM (active) |  |
| O=C(CSc1ccc(-c2ccco2)nn1)Nc1cccc(F)c1 | inactive |  |
| CCN(C(=O)COC(=O)c1c(C)nn(-c2ccccc2)c1Cl)c1c(N)n(Cc2ccccc2)c(=O)[nH]c1=O | 10.4 µM (active) |  |
| CCn1c2ccccc2c2cc(NC(=O)COC(=O)c3ccccc3Br)ccc21 | inactive |  |
| COc1ccc(C2(O)C(=O)Nc3ccccc32)cc1 (stereo unspecified) | inactive |  |
| CCCOc1ccccc1C(=O)NCCCC(=O)O | inactive |  |
| CCN(CC)P(=O)(Oc1cccc(C)c1)N(CC)CC | inactive |  |

| SMILES | Potency | activity change, negative = inhibition |
| --- | --- | --- |
| CNC(=O)N1c2ccccc2C=Cc2ccccc21 | inactive |  |
| COC(=O)[C@]1(C)CCC[C@@]2(C)C3CC[C@]4(OC(C)=O)C[C@@]3(CCC21)CC4=NO (stereo partly specified) | inactive |  |
| COc1cc(OC)cc(C(=O)NCCCn2ccnc2)c1 | inactive |  |
| O=S(=O)(Nc1ccc2nc(N3CCOCC3)sc2c1)c1ccccc1 | inactive |  |
| COc1ccc(NC(=O)CN(C)CC(=O)Nc2cccc(C(F)(F)F)c2)cc1 | inactive |  |
| Cc1ccc(-c2nnn(CC(=O)N(CCO)C(C(=O)NC(C)(C)C)c3ccncc3)n2)cc1 (stereo unspecified) | inactive |  |
| Cc1ccc(NC(=O)OCCNC(=O)c2ccncc2)cc1 | inactive |  |
| CCC(c1nnc(SCC(=O)NNC(=O)c2ccccc2)n1Cc1ccccc1)N(C)C (stereo unspecified) | inactive |  |
| NC(=O)c1cc2ccccc2o/c1=N/NC(=O)c1cccc(F)c1 | inactive |  |
| CCOC(=O)c1ccc(-c2ccc(C(=O)Nc3cccnc3)o2)cc1 | 2.62 µM (active) |  |
| COC(=O)C1(C)NC(c2ccc(C)cc2)C2C(=O)N(c3ccc(F)cc3)C(=O)C21 (stereo unspecified) | inactive |  |
| CN(C)C(=O)c1ccc(NC(=O)c2ccccc2-c2ccccc2)cc1 | inactive |  |
| CN(C)c1nc(Nc2ccc(Cl)c(Cl)c2)nc(N(C)C)n1 | inactive |  |
| CC(C)c1ccc(Nc2ncccc2C#N)cc1 | inactive |  |
| COC(=O)CCNc1ccc2c(c1)OCCO2 | inactive |  |
| COC(=O)C1=C(c2ccc(Cl)c(C(F)(F)F)c2)C[C@@H]2CC[C@H]1N2C(=O)NC1CC1 | 14.7 µM (active) |  |
| CCN(c1ccccc1)S(=O)(=O)c1ccc(OCC(=O)N2CCCC2)cc1 | 9.28 µM (active) |  |
| COc1ccc(/C=C(/NC(=O)c2ccccc2)C(=O)Nc2cccc(C(=O)O)c2)cc1 | inactive |  |
| O=S(=O)(c1ccc(Cl)s1)N1CCC2(CC1)OCCO2 | inactive |  |
| CN(CCc1ccccn1)C(=O)c1ccc(OC2CCN(CCc3ccccc3)CC2)cc1 | inactive |  |
| COc1cc(C(=O)N2CCN(C3CCC(C)CC3)CC2)cc(OC)c1OC (stereo unspecified) | inactive |  |
| Cc1cccc(OP(=O)(Oc2cccc(C)c2)OC(c2ccccc2)C(F)(F)F)c1 (stereo unspecified) | 10.4 µM (active) |  |

| SMILES | Potency | activity change, negative = inhibition |
| --- | --- | --- |
| COc1cc(C(=O)N(C)Cc2cccc(OC)c2OC)ccc1OCC(=O)Nc1cccc(C(F)(F)F)c1 | 11.7 µM (active) |  |
| Cc1occc(=O)c1OCc1ccc(F)cc1 | inactive |  |
| COc1ccc(N2CCN(C(=O)Cn3cnc4sc(C)c(S(=O)(=O)N5CCOCC5)c4c3=O)CC2)cc1 | inactive |  |
| C#CCOCCOCCOCCNc1nc(N2CCN(C(=O)[C@H](C(C)C)n3cc(CCO)nn3)CC2)nc(N2CCN(C(=O)[C@H](C(C)C)n3cc(CCO)nn3)CC2)n1 | inactive |  |
| OCC1(Cc2ccccc2)CCN(Cc2cc3ccccc3o2)CC1 | inactive |  |
| CS(=O)(=O)c1sc(C(=O)NC(=S)Nc2ccc(OC(F)(F)F)cc2)c2c1C=CCC2 | 2.62 µM (active) |  |
| O=C(COC(=O)C1CCN(S(=O)(=O)c2ccc3c(c2)OCCO3)CC1)Nc1ccccc1OC(F)F | inactive |  |
| CC1CCCN(CCCNC(=O)CN2C(=O)COc3ccc(S(=O)(=O)N4CCOCC4)cc32)C1 (stereo unspecified) | inactive |  |
| CC(=O)Nc1ccc(-c2nc3ccccc3o2)cc1 | inactive |  |
| Cc1cc(C)c(C2C3=C(Nc4c2c(C)nn4-c2ccccn2)c2ccccc2C3=O)c(C)c1 (stereo unspecified) | 9.28 µM (active) |  |
| Cc1nc(/N=C(\N)NC(=O)NC2CCCCC2)nc2ccccc12 | 2.94 µM (active) |  |
| CCC(C(=O)NCc1ccc(OC)cc1)n1nc(C)n2c(cc3occc32)c1=O (stereo unspecified) | inactive |  |
| Cc1ccc(C(=O)Nc2ncccc2C)cc1S(=O)(=O)N1CCOCC1 | inactive |  |
| CC(C)(C)c1ccc(CN2C(=O)CN=C(c3ccccc3)c3ccccc32)cc1 | 2.08 µM (active) |  |
| Cn1c(=N)n(CC(O)c2ccccc2)c2ccccc21 (stereo unspecified) | inactive |  |
| CC(CCc1ccc(O)cc1)NCc1ccc(Cl)cc1Cl (stereo unspecified) | inactive |  |
| O=C(COC(=O)CNC(=O)C1CCCCC1)Nc1cccc(F)c1 | inactive |  |
| O=c1c2cc3c(=O)n(CC4CCCO4)c(=O)c3cc2c(=O)n1CC1CCCO1 (stereo unspecified) | inactive |  |
| Cc1ccccc1N1CCN(C2CCCN(C(=O)c3ocnc3C)C2)CC1 (stereo unspecified) | inactive |  |
| C#CCOCCOCCOCCNc1nc(N2CCN(C(=O)CCCCCCCCCCNC(=O)Cn3cc(CCCCCN)nn3)CC2)nc(N2CCN(C(=O)CCCCCCCCCCNC(=O)[C@H](CO)n3cc(CCCSC)nn3)CC2)n1 | 2.94 µM (active) |  |
| CCOc1ccc(CN2CCN(Cc3ccc4cc(F)ccc4n3)CC2CCO)cc1 (stereo unspecified) | inactive |  |
| Cn1nccc1C(=O)NC1CCCc2c1cnn2-c1ccccc1F (stereo unspecified) | inactive |  |

| SMILES | Potency | activity change, negative = inhibition |
| --- | --- | --- |
| CC(OC(=O)CCCOc1ccccc1)C(=O)Nc1ccc(Cl)cn1 (stereo unspecified) | inactive |  |
| CS(=O)(=O)N1CCN(C(=O)CSc2ccccc2)CC1 | inactive |  |
| COc1ccccc1CNS(=O)(=O)c1cc2c3c(c1)CCC(=O)N3CCC2 | inactive |  |
| CCCC[C@@H]1CN=C(N)N1CCc1cc(C(F)(F)F)cc(C(F)(F)F)c1 | 5.22 µM (active) |  |
| Cc1ccc2nc(SCC(=O)N3CCN(c4ccccc4)CC3)nc(=O)n2c1 | inactive |  |
| CC(=O)N1CCN(CC(=O)Nc2ccc(C)c(F)c2)CC1 |  | -12.4% [at 0.00184 µM] |
| CN(CC(=O)NCc1ccc(Cl)cc1)S(=O)(=O)c1cccs1 | inactive |  |
| Clc1nc(NC2CCCC2)nc(N2CCOCC2)n1 | inactive |  |
| Cc1ccc(C(CNC(=O)Nc2ccccc2)N2CCN(C)CC2)cc1 (stereo unspecified) | inactive |  |
| COC(=O)C1=C(c2ccc(F)cc2OCc2ccccc2)C[C@@H]2CC[C@H]1N2C(=O)NCc1ccc(Cl)cc1 | 11.7 µM (active) |  |
| CC(=O)Nc1ccc(NC(=O)CSc2nnnn2-c2ccccc2F)cc1 | inactive |  |
| CCOC(=O)C1CCN(C(=O)C2CCCN(S(=O)(=O)c3ccc(OC)c(Cl)c3)C2)CC1 (stereo unspecified) | inactive |  |
| Cc1ccc(SCc2c(C(=O)N/N=C/c3cccnc3)nnn2-c2nonc2N)cc1 | inactive |  |
| Cc1cccc(N(C(=O)Cn2nnc(-c3ccc(C)o3)n2)C(C(=O)NC2CCCC2)c2ccncc2)c1 (stereo unspecified) | inactive |  |
| CCOC(=O)c1[nH]cnc1C(=O)Nc1ccccc1C | inactive |  |
| CCOCCn1c(C(C)C)nc2ccccc21 | inactive |  |
| COc1cccc(N(CC(=O)NC2CCCC2)C(=O)Cn2nnc(-c3ccc(C)cc3)n2)c1 | inactive |  |
| CCOC(=O)c1ccc(NC(=O)CSc2ncccn2)cc1 | inactive |  |
